From PubChem
Compounds with a hit are over-represented: about 18% of the library has one in this group of screens.
DT40 TDP1 no CPT = qHTS for Inhibitors of human tyrosyl-DNA phosphodiesterase 1 (TDP1): qHTS in cells in absence of CPT. DT40 Tdp1-/- hTDP1 cells, no CPT, ATP luminescence, 48 h. Potency, µM (highest dose often 46.2 µM), most hits filed as inhibitors. 15% of 420,000 active. AID 686978, 2013; note: nearly all actives have a fitted effect of over 55% in size
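Chicken DT40 Tdp1-/- cells stably complemented with human TDP1 were seeded at 400 cells/well with DMSO in place of 20 nM camptothecin. After compound pinning, cells grew at least 48 hr at 37 °C; viability read by CellTiter-Glo luminescence.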
TDP1 block = qHTS Assay for Inhibitors of Tyrosyl-DNA Phosphodiesterase (TDP1). Tyrosyl-DNA phosphodiesterase 1 (Homo sapiens), Q9NUW8. recombinant TDP1, AlphaScreen DNA substrate cleavage. Potency, µM (doses to about 130 µM), usual class: inhibitors. 0.28% of 350,000 active. AID 485290, 2010; note: nearly all actives have a fitted effect of over 40% in size
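Steps: enzyme plus compound, 15 min RT; add biotin/phosphotyrosine-FITC oligonucleotide (15 nM final), react 5 min; add donor/acceptor beads (10 ug/ml final), 10 min; read AlphaScreen. Tdp1 at 1 nM final.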
KAT2A inh = qHTS Assay for Inhibitors of GCN5L2; Histone acetyltransferase KAT2A (Homo sapiens), Q92830; GCN5L2 HAT assay, ThioGlo1 CoA-SH fluorescence; Potency, µM (doses to about 58.9 µM), hits mostly inhibitors; 0.21% of 390,000 active
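Free CoA generated was detected with ThioGlo1 (50uM) fluorescence at Ex340nm/Em540nm, read immediately and after 20 min at room temperature. Enzyme, 20 nM in HEPES pH 7.5 buffer, saw compounds 15 min before adding 75uM H3(1-25) peptide and 70uM acetyl-CoA.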
VDR inh = Inhibitors of the vitamin D receptor (VDR): qHTS | Vitamin D3 receptor (Homo sapiens), P11473 | VDR-SRC2-3 peptide fluorescence polarization, 2 h | Potency, µM, usual class: inhibitors | 0.93% of 400,000 active
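FP read-out; VDR + SRC2-3 coactivator peptide; 23 nl compound by pintool; 2 h RT incubation; reagents held at 4 deg C, protected from light.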
PLK1 PBD block = qHTS for Inhibitors of PLK1-PDB (polo-like kinase 1 - polo-box domain): Primary Screen; Serine/threonine-protein kinase PLK1 (Homo sapiens), P53350; Plk1 PBD binding of FITC phosphopeptide, fluorescence polarization; Potency, µM, usual class: inhibitors; 2.8% of 360,000 active; AID 720504, 2013; note: series mostly up to about 57 µM; nearly all actives have a fitted effect of over 65% in size
Target sequence (P53350 whole entry, looked up, the tested form may be a part): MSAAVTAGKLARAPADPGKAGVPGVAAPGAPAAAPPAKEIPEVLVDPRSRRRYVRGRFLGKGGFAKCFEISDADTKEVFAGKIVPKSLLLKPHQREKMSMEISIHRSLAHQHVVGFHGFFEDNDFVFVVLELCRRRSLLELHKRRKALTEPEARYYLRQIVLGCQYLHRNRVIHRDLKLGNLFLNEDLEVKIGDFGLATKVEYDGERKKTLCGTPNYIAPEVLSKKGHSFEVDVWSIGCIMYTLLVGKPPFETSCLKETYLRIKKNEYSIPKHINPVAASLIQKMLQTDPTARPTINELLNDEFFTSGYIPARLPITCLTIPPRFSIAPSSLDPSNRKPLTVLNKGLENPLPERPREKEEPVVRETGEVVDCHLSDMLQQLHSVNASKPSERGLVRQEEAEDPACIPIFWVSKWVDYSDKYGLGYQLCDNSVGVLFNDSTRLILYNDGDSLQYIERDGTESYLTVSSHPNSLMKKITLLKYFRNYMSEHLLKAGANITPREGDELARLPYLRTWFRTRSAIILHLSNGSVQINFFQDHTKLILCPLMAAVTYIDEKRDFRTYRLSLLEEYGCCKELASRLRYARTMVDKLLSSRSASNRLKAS
DT40 TDP1 CPT = qHTS for Inhibitors of human tyrosyl-DNA phosphodiesterase 1 (TDP1): qHTS in cells in presence of CPT | Potency, µM (highest dose often 46.2 µM), hits mostly inhibitors | AID 686979, 2013 | 12% of 420,000 active | chicken DT40 Tdp1-/-;hTDP1 cells + 20 nM CPT, ATP luminescence, 48 h; note: nearly all actives have a fitted effect of over 55% in size
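Cell growth measured by CellTiter-Glo luminescence after a minimum 48 h, 37 C compound exposure with 20 nM CPT in Tdp1-knockout DT40 cells stably expressing hTDP1, seeded 400/well; qHTS titration format.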
Large screens that a line does not name were inactive. Calls come from the whole dose curve; as a rule, active = well fitted curve in the direction sought with a large enough effect; inconclusive = small, poorly fitted or top-dose-only effect, or another doubt; inactive = no such curve, though single readings can be large; an effect the other way counts as inactive or inconclusive.

Cc1cccc(C)c1NC(=O)C(C)c1ccc(-c2ccccc2)c(F)c1 (centres undefined)	DT40 TDP1 no CPT 16µM, DT40 TDP1 CPT 23µM (no result: KAT2A inh)
O=C1C(Oc2ccccc2)C(c2ccc3c(c2)OCO3)N1CCc1ccc(F)cc1 (centres undefined)	DT40 TDP1 no CPT inconclusive
CCc1ccc(C2CC(=O)N(c3cccc(C(F)(F)F)c3)C3=C2C(=O)OC3)cc1 (centres undefined)	none (no result: PLK1 PBD block)
COc1ccc(C(OCCN2CCC[C@H](C(=O)O)C2)(c2ccc(OC)cc2)c2ccc(OC)cc2)cc1	none (no result: DT40 TDP1 no CPT, PLK1 PBD block, DT40 TDP1 CPT)
NC(=O)c1nn2c(C(F)(F)F)cc(-c3ccccc3)nc2c1Br	DT40 TDP1 no CPT inconclusive, DT40 TDP1 CPT inconclusive (no result: TDP1 block)
COC(CNC(=O)[C@H](Cc1ccccc1)N1Cc2ccccc2C1=O)OC	none (no result: TDP1 block)
COC(=O)C1=C(C)NC(C)=C(C(=O)OC(C)(C)CN(C)CCC(c2ccccc2)c2ccccc2)C1c1cccc([N+](=O)[O-])c1 (centres undefined)	DT40 TDP1 no CPT 8.4µM, DT40 TDP1 CPT 8.4µM (no result: TDP1 block, PLK1 PBD block)
O=S(=O)(NCC(c1ccco1)N1CCc2ccccc21)c1ccccc1 (centres undefined)	DT40 TDP1 no CPT 18.4µM, KAT2A inh inconclusive, DT40 TDP1 CPT 23.1µM
COC(=O)[C@@]1(Cc2ccc(F)cc2)[C@H]2c3cc(C(=O)N4CCCC4)n(CCc4ccc(OC)c(Br)c4)c3C[C@H]2CN1C(=O)c1ccccc1	DT40 TDP1 no CPT 18.4µM, DT40 TDP1 CPT inconclusive (no result: KAT2A inh, VDR inh)
O=C(Nc1cccnc1)c1ccc2ccccc2c1O	DT40 TDP1 no CPT 13µM (no result: TDP1 block)
COc1cc(C2C(=O)N(C3CCCCC3)CC(=O)N2CCC2=CCCCC2)ccc1OC(C)C (centres undefined)	none (no result: PLK1 PBD block)
COc1cc(NC(=O)c2cccs2)c(OC)cc1NC(=O)CCC(=O)Nc1ccc2ncccc2c1	DT40 TDP1 no CPT inconclusive, DT40 TDP1 CPT inconclusive
NC(=O)C1CN(C(=O)c2nn(Cc3ccccc3)c(=O)c3ccccc23)c2ccccc2O1 (centres undefined)	DT40 TDP1 no CPT inconclusive, DT40 TDP1 CPT inconclusive
N#Cc1cc(Cl)c(NCC2CCCO2)cc1C#N (centres undefined)	none
CCOc1ccc(-n2c(/C=C/c3cccc(F)c3)nc3cc(OC)c(OC)cc3c2=O)cc1	DT40 TDP1 no CPT 9.2µM, DT40 TDP1 CPT 9.2µM (no result: PLK1 PBD block)
COc1cc(/C=C(/C#N)c2ccccc2F)ccc1OCc1ccccc1	DT40 TDP1 no CPT 18.4µM, DT40 TDP1 CPT 16.4µM
COc1ccc(-c2cc(C(C)=O)c(C)n2CCC(=O)Nc2cccc(C)c2C)cc1	DT40 TDP1 no CPT inconclusive, DT40 TDP1 CPT inconclusive (no result: PLK1 PBD block)
CC(C)OC(=O)c1ccc(NC(=O)CSc2nc3ncccc3[nH]2)cc1	DT40 TDP1 no CPT 13µM, DT40 TDP1 CPT 8.2µM
COc1cc(/C=C2/SC(=O)N(Cc3ccccc3Cl)C2=O)ccc1OCc1ccncc1	DT40 TDP1 no CPT inconclusive, VDR inh 89µM, DT40 TDP1 CPT 18µM
COc1ccc(C(c2nnnn2Cc2ccccc2)N2CCN(C/C=C/c3ccccc3)CC2)cc1 (centres undefined)	DT40 TDP1 no CPT 14.6µM, DT40 TDP1 CPT inconclusive (no result: TDP1 block, KAT2A inh, VDR inh)
CC(C)(C)Cc1c(-c2ccc(Cl)cc2)nc2ccc(Br)cn12	DT40 TDP1 no CPT inconclusive, DT40 TDP1 CPT inconclusive (no result: TDP1 block, KAT2A inh, VDR inh)
COC(=O)c1ccc2c(=O)[nH]c(CSc3nc(-c4ccc(F)cc4)cs3)nc2c1	none
C=CCc1c(C)nc(-c2ccccc2)nc1Nc1ccccc1O	DT40 TDP1 no CPT inconclusive, DT40 TDP1 CPT inconclusive
CCOc1ccc(CN(C)C(=O)CNC(=O)c2ccccc2)cc1	none (no result: TDP1 block)
COc1ccc(C(=O)NCC(c2ccco2)N2CCc3ccccc32)cc1 (centres undefined)	DT40 TDP1 no CPT 2.59µM, DT40 TDP1 CPT 3.66µM (no result: TDP1 block)
O=c1[nH]c2ccccc2cc1CN(Cc1ccco1)S(=O)(=O)c1ccccc1	DT40 TDP1 no CPT inconclusive
CC(C)Oc1ccc(CNS(=O)(=O)c2cnc(N)nc2)cc1	none (no result: PLK1 PBD block)
CCOC(=O)C1(C)CCCN(C(=O)c2cccnc2)C1 (centres undefined)	none (no result: TDP1 block, KAT2A inh, VDR inh)
CC(Nc1ccc(-c2nc(-c3ccccn3)no2)cc1[N+](=O)[O-])c1ccccc1 (centres undefined)	none (no result: PLK1 PBD block)
